PV pol inh – poliovirus RdRp elongation inhibitors, primary screen, biochemical, fluorescence polarization, total intensity. poliovirus polymerase elongation; stronger effect = lower value. % elongation, % (compound at 16.7 µg/mL). hit rate 0.66% among 150,000. AID 588519, 2011; in the data active = % elongation below about 90%
MenB inh – M. tuberculosis MenB inhibitors, primary screen, biochemical, absorbance; 1,4-dihydroxy-2-naphthoyl-CoA synthase (Mycobacterium tuberculosis (strain ATCC 25618 / …; MenB enzyme assay, absorbance read-out; inhibition, % (test concentration not listed); hit rate 0.43% among 100,000; AID 540299, 2011; in the data active = inhibition above about 21%, passing the limit was not always enough
AID504770 – growth inhibition of E. coli YBA685, primary screen, V. cholerae RctB inhibitors; E. coli YBA685 rctB-dependent plasmid, OD600 growth, 3 h; stronger effect = lower value; z-score (test concentration not listed); hit rate 0.27% among 130,000; in the data active = z-score below about -2, passing the limit was not always enough
MbtI inh – MbtI salicylate synthase inhibitors, primary screen, biochemical, fluorescence intensity; P9WFX0; purified MbtI enzyme, fluorescence intensity read-out; inhibition, % (no concentration beside the values); hit rate 0.89% among 100,000; in the data active = inhibition mostly above about 56%, no sharp cut-off; inactive = mostly below about 77%
Target sequence (P9WFX0 whole entry, looked up): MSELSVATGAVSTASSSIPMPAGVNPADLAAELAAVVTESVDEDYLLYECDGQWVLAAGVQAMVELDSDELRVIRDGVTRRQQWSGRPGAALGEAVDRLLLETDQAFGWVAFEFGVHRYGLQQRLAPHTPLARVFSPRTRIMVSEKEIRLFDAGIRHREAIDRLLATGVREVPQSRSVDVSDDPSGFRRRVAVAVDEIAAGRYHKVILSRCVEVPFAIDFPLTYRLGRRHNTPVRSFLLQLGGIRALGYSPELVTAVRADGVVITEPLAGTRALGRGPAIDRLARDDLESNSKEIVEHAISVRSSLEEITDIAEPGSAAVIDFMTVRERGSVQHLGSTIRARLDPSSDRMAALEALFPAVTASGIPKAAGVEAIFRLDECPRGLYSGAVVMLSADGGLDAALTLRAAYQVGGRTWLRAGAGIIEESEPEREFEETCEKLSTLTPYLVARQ
* hit, by the source's call; . = no result shown; ! = repeats disagree. Most compounds without a hit are left out; they make up all but 1.4% or so of the library.

SMILES	PV pol inh	MenB inh	AID504770	MbtI inh
N/C(=N\S(=O)(=O)c1ccc(Cl)c(Cl)c1)c1ccccn1	106.0	-36.5	-0.55	-9.9
COc1ccc2[nH]c(=O)c(CN(CCO)S(=O)(=O)c3ccc(Cl)c(C(F)(F)F)c3)cc2c1	100.0	32.5*	1.05	23.4
C/C(=N\NC(=S)NC1CCCCC1)c1ccc(O)cc1	92.0	-5.5	-0.1	90.3*
FC(F)(F)c1cc(-c2ccc3c(c2)OCO3)nc(=S)[nH]1	102.0	34.4*	1.45	-143.3
CC1(C)NC(=S)N(c2ccccc2)N1	116.0	-19.9	2.7	7.2
O=C1NC(=O)NC(=C/C=C/c2ccc(-c3ccc(Cl)cc3Cl)o2)N1	102.0	-17.5	1.45	57.2*
O=C1OCC(CO)N1c1ccccc1 (stereo not drawn)	90.0*	-43.1	1.4	.
O=C(O)CCSc1nc2ccccc2o1	103.0	-18.5	-0.2	-11.8
O=C1c2ccccc2-c2n[nH]c3cccc1c23	99.0	-13.5	-0.6	1.8
CCN1CCN(CCCNC(=O)COc2ccc3c(c2)C(=O)CC(C)(C)O3)CC1	.	.	-0.05	.
CC(C)c1nnc(SCC(=O)Nc2ccc(Cl)cc2)n1N	104.0	2.7	-0.65	89.2*
Cc1ccccc1Cn1c(N2CCC(C(=O)N3CCN(C(=O)c4ccco4)CC3)CC2)nc2ccccc21	103.0	-13.3	-0.8	-3.2
N#CC1=C(SCc2ccccc2)SC(c2ccc(C(=O)O)cc2)NC1=O (stereo not drawn)	86.0*	25.1	0.2	8.7
O=S(=O)(c1ccc(Cl)cc1)n1nc(C(F)(F)F)c2cnccc21	.	.	0	.
COc1ccc(NC(=O)c2ccco2)cc1NC(=O)c1ccc(C)c(C)c1	104.0	.	.	.
Cc1ccc(CNc2n[nH]c(=S)s2)cc1	.	.	0.5	.
CCn1c(O)c(N=NC(N)=S)c2ccccc21	76.0*	-66.4	0.05	77.7
CN1C(=O)S/C(=C/c2ccc(-c3ccc(C(=O)O)c(Cl)c3)o2)C1=O	100.0	-47.8	-0.7	-30.3
Cc1onc(-c2ccccc2Cl)c1C(=O)NCCOC12CC3CC(CC(C3)C1)C2	105.0	-12.8	-1.15	.
N#Cc1ccc(C(=O)OCc2ccc(-c3cccc(Cl)c3Cl)o2)c(F)c1	102.0	-10.5	-0.85	-5.7
Oc1ccc(C(=S)N2CCOCC2)cc1	101.0	-6.7	1.45	52.0
CCOC(=O)c1[nH]c(=O)[nH]c1CSc1ccccn1	100.0	-6.0	0.2	90.8*
CC1(C)CC(CCO)CC(C)(C)N1	.	.	0.3	-5.8
Cc1cc(C)cc(NC(=O)/C=C\C(=O)O)c1	99.0	9.3	0.15	-2.3
Cn1ccnc1C(=O)Oc1ccccc1F	108.0	0.2	-0.7	.
SMILES	PV pol inh	MenB inh	AID504770	MbtI inh
CCN1CCN(CCCNC(=O)c2cc3cc4ccc(Cl)cc4nc3o2)CC1	102.0	-14.0	-2.3*	81.5
Cc1cc(P(=N)(N2CCOCC2)N2CCOCC2)c(C)n1-c1ccc(I)cc1	100.0	-0.2	-0.1	-8.0
O=C1C(c2cc(Cl)cc(Cl)c2)=C(O)c2ccccc21	98.0	-32.0	0.45	88.7*
O=C(Cc1ccccc1)Nc1sc2c(c1C(=O)Nc1ccc(Cl)cc1)CCCC2	71.0*	.	.	.
O=c1[nH]c(=S)[nH]c(O)c1-c1ccccc1	101.0	-56.4	-0.55	85.3*
O=C(NCc1ccco1)c1csc(C2COc3ccccc3O2)n1 (stereo not drawn)	.	.	-0.3	.
O=C1CSCC(=O)N1c1ccc(Cl)cc1	93.0	11.4	-0.7	4.0
COc1cc(/C=C2\SC(=O)NC2=S)ccc1O	86.0	-96.8	0.05	79.2*
Cc1ccc(-n2c(C)cc(P(=S)(N3CCOCC3)N3CCOCC3)c2C)c(C)c1	92.0	-132.9	-0.3	68.6*
CCCc1n[nH]c(=S)n1N	101.0	-40.1	1.55	68.8*
CCCN(CCC)Cn1nc(-c2ccc3c(c2)OCO3)oc1=S	105.0	-16.5	-0.4	-0.2
CC(C)(C)Nc1n[nH]c(=S)s1	76.0*	-2.7	0.05	73.5*
COc1ccc(N2CCN(CCN3CCCCC3)CC2)cc1	101.0	18.8	-0.1	8.9
Cc1ccc(CNC(=O)CC(C)C)cc1	99.0	-46.0	0	.
CCOC(=O)c1nnn(-c2nonc2-n2cccc2)c1C	101.0	-16.2	-0.85	-12.0
COC1=CC(=O)c2ccccc2C1=O	85.0*	-7.4	-2.65*	2.6
Cc1cccc(S(=O)(=O)N2CCN(S(=O)(=O)c3ccc(C)c(C)c3)CC2)c1	103.0	-8.0	0.05	0.6
C=CCN(C(=O)CSc1nnc(CC)n2c1cc1oc(C)cc12)c1ccccc1	101.0	45.4*	0.05	2.8
Cc1ccccc1NC(=O)c1c(NC(=O)C(C)Oc2cccc(Cl)c2)sc2c1CCCC2 (stereo not drawn)	87.0*	.	.	.
N#CCn1ccn(-c2ccc(F)c(Cl)c2)c(=O)c1=O	103.0	-13.1	-1.25	-9.4
COC(=O)C1C(=O)CC(=O)CC1c1ccco1 (stereo not drawn)	100.0	39.9*	1.25	0.7
C=CCN(CC=C)CC(O)Cn1c2c(c3cc(C)ccc31)CCCC2 (stereo not drawn)	101.0	-26.4	1.45	11.2
NNC(=O)Cc1nn2c(C3CCCCC3)nnc2s1	99.0	-19.6	2.25	70.2*
C[N+]1(C)C2CCC1CC(OC(=O)C(CO)c1ccccc1)C2 (stereo not drawn)	104.0	9.3	0.95	65.0*!
Cc1cc(C)c(C)c(S(=O)O)c1C	83.0*	-36.3	-0.3	3.2
SMILES	PV pol inh	MenB inh	AID504770	MbtI inh
COc1cc(OC)cc(C(=O)Nc2cc(NC(=O)c3ccco3)ccc2OC)c1	99.0	47.9*	-0.4	9.0
O=C(O)Cn1c2c(c3ccccc31)CSc1ccc(Cl)cc1-2	99.0	-15.9	-0.3	95.6*
CCOc1cc(CNC2CCN(Cc3ccccc3)C2)ccc1OCC(=O)N(C)C (stereo not drawn)	101.0	-0.2	-0.5	-5.0
S=C(NC1CCCCC1)C(=S)NC1CCCCC1	82.0*	10.1	2.15	37.1
OC[C@@H]1CCCN2CCCCC12 (stereo partly drawn)	101.0	-23.1	-0.3	5.4
Cc1ccc(S(=O)(=O)N2CCN(Cn3nc(C)sc3=S)CC2)c(C)c1	106.0	14.9	1.5	68.2*
N#Cc1c(N)sn(-c2ccccc2)c1=S	79.0*	-5.5	-0.35	94.2*
O=C(c1cc2ccccc2oc1=O)N1CCCC1	98.0	37.8	-0.35	24.8
O=C(Nc1ccc(F)c(F)c1)c1cnn(-c2ccccc2)n1	90.0*	-42.6	-0.4	29.0
CC(C)CNc1n[nH]c(=S)s1	99.0	-33.2	-0.1	96.2*
c1csc(-c2nc(-c3c[nH]c4ccccc34)cs2)c1	106.0	-10.1	1.35	-15.3
Fc1cccc(Nc2nc(Cl)nc(Cl)n2)c1	98.0	47.9*	-0.55	2.4
NC(=O)CSc1nc2c(sc3ccccc32)c(=O)n1CCO	.	.	0.1	.
O=C(CSC1CCCC1)c1ccccc1	103.0	13.0	0.85	12.4
Cc1c(C)[n+]([O-])c2ccc3c(non3O)c12	101.0	-138.2	-2.2*	13.1
CSc1ccccc1C(=O)Nc1ccc(Cl)cc1	.	.	-0.45	.

Source: PubChem
